Assay outcomes from PubChem BioAssay.
Hits are enriched below; roughly 3.7% of the tested compounds scored in any of these assays.
Rv3671c inh – inhibits the M. tuberculosis serine protease Rv3671c; P9WHR9; AID 2606; inhibition, % at 5.96 µM; 320,000 compounds, 0.048% hits; in the data active = inhibition above about 38%;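 note: extracellular domain of Rv3671c used as enzyme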
Target sequence (P9WHR9 whole entry, looked up, the tested form may be a part): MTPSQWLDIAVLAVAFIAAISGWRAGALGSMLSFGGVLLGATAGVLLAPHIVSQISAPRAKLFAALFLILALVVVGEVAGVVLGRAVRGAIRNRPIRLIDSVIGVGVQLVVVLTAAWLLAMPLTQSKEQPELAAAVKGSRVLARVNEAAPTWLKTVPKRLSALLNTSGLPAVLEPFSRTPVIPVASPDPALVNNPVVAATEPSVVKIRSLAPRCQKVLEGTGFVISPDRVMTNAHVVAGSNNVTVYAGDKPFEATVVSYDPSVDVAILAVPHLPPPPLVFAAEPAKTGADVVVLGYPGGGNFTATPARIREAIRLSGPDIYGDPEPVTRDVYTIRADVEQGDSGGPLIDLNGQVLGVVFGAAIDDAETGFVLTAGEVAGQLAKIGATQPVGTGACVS
FadD28 binding – inhibitors of Mycobacterium tuberculosis FadD28 bisubstrate binding. AID 588549. FadD28 bisubstrate probe binding, fluorescence polarization. 360,000 compounds, 0.22% hits. inhibition, % at 12.5 µM; in the data active = inhibition above about 8.5%, passing the limit was not always enough; inconclusive = no clear call, values can overlap the other calls
Mtb UGM inh – blocks M. tuberculosis UGM enzyme | P9WIQ1 | purified UGM, fluorescence polarization probe displacement | inhibition, % at 10 µM | 320,000 compounds, 0.06% hits; in the data active = inhibition above about 10%, passing the limit was not always enough; inconclusive = no clear call, values can overlap the other calls
FBA Mtb inh – inhibits M. tuberculosis FBA enzyme | AID 588726 | purified M. tuberculosis FBA, fluorescence read-out | 360,000 compounds, 2.3% hits | inhibition, % at 1 µM; in the data active = inhibition above about 27%
Target sequence (P9WQA3 whole entry, looked up): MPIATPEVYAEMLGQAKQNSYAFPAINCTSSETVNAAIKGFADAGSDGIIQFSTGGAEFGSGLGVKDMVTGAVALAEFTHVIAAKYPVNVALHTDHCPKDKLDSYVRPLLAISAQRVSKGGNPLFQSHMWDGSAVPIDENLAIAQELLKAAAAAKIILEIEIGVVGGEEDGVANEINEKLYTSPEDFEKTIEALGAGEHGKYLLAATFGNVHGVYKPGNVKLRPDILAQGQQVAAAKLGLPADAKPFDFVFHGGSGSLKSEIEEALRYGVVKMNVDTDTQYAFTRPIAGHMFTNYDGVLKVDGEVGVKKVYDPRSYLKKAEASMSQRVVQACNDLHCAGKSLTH
Mtb betalactam – beta-lactam sensitization of Mtb H37Rv; inhibition, % at 25 µM; M. tuberculosis H37Rv growth with meropenem, percent inhibition; 330,000 compounds, 0.27% hits; call rule not given here;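 note: growth measured after seven days incubation then overnight dye step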
GDH-TPI inh – counter-screen for M. tuberculosis FBA inhibitors: GDH-TPI coupled enzymes; GDH-TPI coupled enzyme counterscreen, NADH absorbance; inhibition, % at 4.8 µM; 360,000 compounds, 1.2% hits; in the data active = inhibition above about 30%
Of the large screens only hits and unclear results are named; the others gave an inactive call.

O=S1(=O)c2ccc(Br)cc2N2CC[C@H](C2)N1Cc1ccc(Cl)cc1	none (no result: Rv3671c inh, Mtb UGM inh, Mtb betalactam)
O=C1OCCN1N1CCOC1=O	none (no result: Rv3671c inh, Mtb UGM inh, Mtb betalactam)
Cc1cccc(NC(=O)CN2CCN(C(=O)c3c(C)nn(Cc4ccccc4)c3C)CC2)c1C	none
CC(=O)Oc1ccc(C2=NN(c3ccccc3)C(c3ccccc3)C2)cc1 (stereo not drawn)	FBA Mtb inh 129
CCOc1cc(/C=N/NC(=O)c2cc(-c3cccc(OC)c3)nc3ccccc23)ccc1O	GDH-TPI inh 37
COc1ccc(OC)c(N=c2oc3cc(O)ccc3cc2C(N)=O)c1	FBA Mtb inh 116
NC(=O)c1cc2ccccc2o/c1=N\NC(=O)c1ccccc1O	none
Cc1ccc(C(=O)O)cc1NC(=O)CSc1nnc(-c2ccccc2F)n1C1CCCCC1	none
CS(=O)(=O)Nc1ccc(C2=NN(C(=O)C3CCCCC3)C(c3cccs3)C2)cc1 (stereo not drawn)	FBA Mtb inh active
C=CCNc1nc2cc(-c3cccc(Cl)c3)sc2c(=O)n1C	none (no result: Rv3671c inh, Mtb UGM inh, Mtb betalactam)
COc1ccccc1/C=C(\NC(=O)c1ccc(OC)c(OC)c1)C(=O)Nc1cccc([N+](=O)[O-])c1	GDH-TPI inh 32.4
COc1ccc(C(=O)/C=C/Nc2c(C)n(C)n(-c3ccccc3)c2=O)cc1OC	GDH-TPI inh 35
COc1cc(/C=N/NC(=S)NCCN2CCOCC2)cc(OC)c1OC	none
CCc1nn(CC(=O)NCCN2CCOCC2)c(=O)c2cc3c(OC)cccc3n12	FBA Mtb inh active
COc1ccccc1-n1c(=S)sc2c(=O)n(Cc3ccco3)c(SC)nc21	GDH-TPI inh 40
O=C(CS(=O)(=O)c1ccccc1)Nc1nc(-c2ccc(F)cc2)cs1	none
CN(CCc1ccccc1)C(=O)c1ccc(NC(=O)Cc2ccc(NC(=O)C3CCCN(C(=O)C4CCCC4)C3)cc2)cc1 (stereo not drawn)	none (no result: Rv3671c inh, Mtb UGM inh, Mtb betalactam)
C/C(=N\NS(=O)(=O)c1ccc(Cl)c([N+](=O)[O-])c1)c1cc2ccccc2o1	none
O=C(OCc1ccccc1)N1CCC2CC1c1cc(-c3ccc4c(c3)OCO4)ccc12 (stereo not drawn)	none (no result: Rv3671c inh, Mtb UGM inh, Mtb betalactam)
c1ccc(-c2ccc3[nH]ccc3c2)cc1	none
COc1ccc(/C(=C\Nc2ccc(C)c(C)c2)C(C)=O)cc1OC	none
CCOc1ccccc1Nc1ncnc2ccccc12	FBA Mtb inh 189
O=c1oc2ccccc2c2c1SC(C(F)(F)F)C2 (stereo not drawn)	FBA Mtb inh active
COC(=O)c1cc(C)c(C)cc1NC1OC(CO)C(O)C1O (stereo not drawn)	none (no result: Rv3671c inh, Mtb UGM inh, Mtb betalactam)
Cc1ccc(-c2nn(CCC#N)cc2C=C(C#N)C#N)cc1	GDH-TPI inh 33
Oc1ccc(/C=N/NC(=S)NC2CC3CCC2C3)cc1 (stereo not drawn)	GDH-TPI inh 61
O=C(O)c1ccccc1-c1ccc(C=c2sc3nc4cc(Br)cnc4n3c2=O)o1	FadD28 binding 13 (no result: Rv3671c inh, Mtb UGM inh, Mtb betalactam)
Cc1cc2nc3c(=O)[nH]c(=S)[nH]c3nc2cc1NC(=O)C(F)(F)F	Mtb UGM inh 18.8
Nc1nn2cc(-c3ccccc3)nc2c2ccccc12	FBA Mtb inh active
CC(=O)N=c1c(C#N)cc2c(=O)n3cccc(C)c3nc2n1Cc1ccco1	FBA Mtb inh active
C[n+]1ccc(-c2ccccc2)c2ccccc21	FBA Mtb inh 143
COC(=O)c1c(C(=O)OC)c2c(-c3ccccc3)cc3cccc1n32	FBA Mtb inh 121 (no result: Rv3671c inh, Mtb UGM inh, Mtb betalactam)
O=C(Nc1ccc(N2CCOCC2)cc1)C1CCN(S(=O)(=O)c2cccc(C(F)(F)F)c2)CC1	none (no result: Rv3671c inh, Mtb UGM inh, Mtb betalactam)
C[C@@H]1CN([C@@H](C)CO)C(=O)CCCn2nncc2CO[C@@H]1CN(C)C(=O)Nc1ccc(N2CCN(C)CC2)cc1	none (no result: Rv3671c inh, Mtb UGM inh, Mtb betalactam)
COc1ccc(CN(C)C(=O)/C=C/[C@H]2O[C@@H](n3cnc4c(N)ncnc43)[C@H](O)[C@@H]2O)cc1OC	none (no result: Rv3671c inh, Mtb UGM inh, Mtb betalactam, GDH-TPI inh)
COc1ccc(/C=C(\NC(=O)c2cccs2)C(=O)NN)cc1OC	GDH-TPI inh 38.2 (no result: Rv3671c inh)
Nc1nc2ccccc2n1C(=O)c1ccccc1	none
COc1ccc(NC(=O)CCNC(=O)C2CCN(S(=O)(=O)c3ccccc3)CC2)cc1OC	none (no result: Rv3671c inh, Mtb UGM inh, Mtb betalactam)
CC(=O)Oc1ccc2cc(-c3nc4ccccc4n3C)c(=O)oc2c1	FBA Mtb inh active
CN(C)c1ccc(NC2=C([N+](=O)[O-])CS(=O)(=O)C2)cc1	GDH-TPI inh 34.2
Cc1ccc(NC(=O)/C(C#N)=N/Nc2ccc(C(=O)O)cc2)c(C)c1	GDH-TPI inh 57.5
Cc1ccc(CNCCCn2cnc(C(=O)Nc3ccc(C)c(C)c3)n2)o1	none (no result: Rv3671c inh, Mtb UGM inh, Mtb betalactam)
COC(=O)c1c(-c2ccccc2)csc1N	none
NS(=O)(=O)c1cc(C(=O)NCC2CCCCC2)ccc1Cl	none (no result: FadD28 binding)
Cc1nn(C)c(C)c1CS(=O)(=O)c1ccccc1	none
CCN1CCN(c2nc(N)c([N+](=O)[O-])c(Nc3cccc(C)c3)n2)CC1	GDH-TPI inh 35
COc1cc(C2CC(c3cccnc3)=NN2c2ccc(F)cc2)cc(OC)c1OC (stereo not drawn)	FBA Mtb inh active
CCCc1cc(=O)oc2cc(OCC(=O)Nc3ccc4c(c3)OCCO4)ccc12	none
COc1ccc(CCNC(=O)c2cc(=O)c3cc(C)ccc3o2)cc1OC	none
COc1ccc(-c2cc(-c3ccccc3)nc(=O)[nH]2)cc1	FBA Mtb inh active
CC[C@H]1CC2CN3CCc4c([nH]c5c([C@H]6C[C@H]7[C@H](CC)CN(C)[C@@H](Cc8c6[nH]c6ccccc86)[C@H]7C(=O)OC)c(OC)ccc45)C(C(=O)OC)(C2)C13	none (no result: FadD28 binding, FBA Mtb inh, GDH-TPI inh)
Cc1cc(C(=O)NC(C)CCc2ccccc2)ccc1[N+](=O)[O-] (stereo not drawn)	none
NS(=O)(=O)c1ccc(N2N=C(c3ccccc3)CC2c2cccc(F)c2)cc1 (stereo not drawn)	FBA Mtb inh active
C/C(=N/NC(=O)c1sc(NS(=O)(=O)c2ccccc2)nc1C)c1sc(N)nc1C	GDH-TPI inh 38.2
COc1ccc(-c2nc(C#N)c(NC(C)c3ccccc3)o2)cc1OC (stereo not drawn)	FBA Mtb inh 144
O=C(Nc1cccc(C(=O)O)c1)/C(=C\c1ccccc1Cl)NC(=O)c1ccco1	none
COCCNc1cc(C)c(C#N)c2nc3ccccc3n12	FBA Mtb inh 193
COc1ccc(Cn2c(O)c(/C=N/NC(=O)c3ccccc3)c(=O)[nH]c2=O)cc1	GDH-TPI inh 35
COc1ccc(C(=O)NCC(c2ccco2)N2CCc3ccccc32)c(OC)c1 (stereo not drawn)	none
O=C1C=C(c2ccc3[nH]ccc3c2)CCC1	GDH-TPI inh 35
COc1ccccc1N1CCN(C(=O)c2ccc3noc(-c4ccccc4)c3c2)CC1	none (no result: Rv3671c inh, Mtb UGM inh, Mtb betalactam)
Cc1cc(=O)oc2c3c(cc(OCC(=O)NCc4ccccc4)c12)OC(C)(C)CC3	FBA Mtb inh 150.2
CC(=O)Nc1ccc(/C=N/NC(=S)NC(C)C)cc1	GDH-TPI inh 40.4
COCc1c(C(=O)Nc2nnc(C3CC3)s2)oc2ccccc12	GDH-TPI inh 44 (no result: Rv3671c inh, Mtb UGM inh, Mtb betalactam)
